This note sets out measurements from PubChem BioAssay (Tox21).

Molecules are shown by their SMILES. Unmarked numbers belong to inactive results. Calls of active or inactive are those of the source. Calls come from the whole dose curve; as a rule, active = well fitted activation curve with a large enough effect in the repeat runs; inconclusive = weak or mixed curves; inactive = flat fitted curve, though single readings scatter.
% is set by controls: 0 for no effect and ±100 for the full control effect.

This experiment in a line: A CellTox Green Cytotoxicity Assay to monitor cytotoxicity in HepG2 cells - 0 hour (AID 1224882). Note: nearly all actives have a fitted effect of over 35% in size. Particulars: CellTox Green fluorescence; series mostly up to 76.8 µM. An excerpt:
National Center for Advancing Translational Sciences [NCATS]
NIH Chemical Genomics Center [NCGC]
U.S. Environmental Protection Agency [EPA]
National Institutes of Environmental Health Sciences [NIEHS]
National Toxicology Program [NTP]
Cell-based models are critical for drug discovery. Determining the natural cytotoxic effects resulting from test compounds is an essential research activity. A CellTox Green Cytotoxicity Assay to monitor cytotoxicity in real time of continues cell culture during 40 hours of the compound treatment was used to screen Tox21 10K library compounds in HepG2 cells. CellTox Green Cytotoxicity Assay is a nonlytic, homogeneous, biofluorescent method to measure cytotoxicity in cell culture after experimental manipulation. The assay system uses a proprietary asymmetric cyanine dye that is excluded from viable cells but preferentially stains the dead cell's DNA. […] Viable cells produce no appreciable increases in fluorescence. Therefore, the fluorescence signal produced by the binding interaction with dead cell DNA is proportional to cytotoxicity.
The mixture of HepG2 cell suspension and reagents were dispensed at 600cells/6 ul/well in 1536-well tissue culture treated black solid bottom plates using a Multidrop dispenser. After the assay plates were incubated at a 37 C/5% CO2 incubator for 5 hours, 23 nL of compounds dissolved in DMSO, positive and negative controls was transferred to the assay plate by a pintool work station. The plates were incubated at 37 C for 40 hours. The fluorescence intensity were measured at 0h, 8h, 16h, 24h, 32h and 40h time points using ViewLux plate reader during compound treatment.
Turning to `C=CCC1(C(C)CC)C(=O)NC(=O)NC1=O` (stereo not given), the compound was called inactive. On the same count and under the same terms, the value for `Cc1ccc(-c2nc3ccc(C)cn3c2CC(=O)N(C)C)cc1` was “inactive”. On the same count and under the same terms, then `CCNc1nc(NCC)nc(SC)n1`, with “inactive”; and `CCCC(C)(COC(N)=O)COC(N)=O`, with “inactive”. On the same count and under the same terms, then `O=c1[nH]c2ccccc2n1C1CCNCC1`, with “inactive”. For `CCC1(c2ccccc2)C(=O)N(COC)C(=O)N(COC)C1=O`, the result was inactive. On the same count and under the same terms, the value for `COP(=O)(OC)O/C(C)=C/C(=O)N(C)C` was “inactive”; that for `ClCCCCl` was “inactive”. `CCN[C@H](C)Cc1cccc(C(F)(F)F)c1`: the outcome was inactive. The same measure, in the same setting: then `COc1cccc([C@@]2(O)CCCC[C@@H]2CN(C)C)c1`, with “inactive”; and `CCOc1cc(OP(=S)(OC)OC)nc(CC)n1`, with “inactive”; and `c1ccc2c(c1)CCNC2`, with “inactive”.

On to `CCOC(=O)c1ncn2c1CN(C)C(=O)c1c(I)cccc1-2`, for which the call was inactive. Take `CCC(=O)OC1(c2ccccc2)CCN(C)CC1`: the result was inactive. The same measure, in the same setting: the value for `CCOC(=O)CC(SP(=S)(OC)OC)C(=O)OCC` (stereo not given) was “inactive”; that for `CCOC(=O)COc1ccc(Cl)cc1Cl` was “inactive”; that for `C=CC(=O)OCCN(C)C` was “inactive”. Same read-out and setting: the value for `Clc1ccc(C(Cl)(Cl)Cl)cn1` was “inactive”. In the case of `CN(C)C(=O)Oc1cc(OC(=O)N(C)C)cc(C(O)CNC(C)(C)C)c1` (stereo not given), the outcome was inactive.

Turning to `CCCCOC(C)=O`, the compound was classed as inactive. As for `CCCC[N+](=O)[O-]`, the compound was called inactive.

As for `O=C(Cl)c1ccccc1`, the result was inactive.

Consider `C=C1C[C@@H]2[C@H](CC[C@]3(C)C(=O)CC[C@@H]23)[C@@]2(C)C=CC(=O)C=C12`, for which the result was inactive. On the same count and under the same terms, then `CC(C)C(C)(N)C#N` (stereo not given), with “inactive”; and `CCCOc1nn(C(=O)NS(=O)(=O)c2ccccc2C(=O)OC)c(=O)n1C`, with “inactive”. Still for that read-out and setting: then `NC(=O)CS(=O)C(c1ccccc1)c1ccccc1` (stereo not given), with “inactive”; and `CC(Cc1ccccc1)NCCn1cnc2c1c(=O)n(C)c(=O)n2C` (stereo not given), with “inactive”. The same measure, in the same setting: the value for `O=P(O)(O)c1ccccc1` was “inactive”; that for `CCc1cc(OC)c(C[C@H](C)N)cc1OC` was “inactive”; that for `CC(C)c1ccc(O)cc1` was “inactive”. In the case of `Cc1ccc2c(c1)C1CN(C)CCC1N2` (stereo not given), the cytotoxicity was -0.534% [at 15.8 µM]. For the compound `C[C@@H](N)[C@@H](O)c1ccccc1`, the compound was classed as inactive. The same measure, in the same setting: the value for `CCOC(=O)C(Cl)Cc1cc(-n2nc(C)n(C(F)F)c2=O)c(F)cc1Cl` (stereo not given) was “inactive”. On the same count and under the same terms, then `CC[C@@H](CO)NC(=O)[C@@H]1C=C2c3cccc4c3c(cn4C)C[C@H]2N(C)C1`, with “inactive”. Same read-out and setting: the value for `O=C1C2CC=CCC2C(=O)N1SC(Cl)(Cl)Cl` (stereo not given) was “inactive”; that for `C=C(Cl)CSC(=S)N(CC)CC` was “inactive”.

For `CC(=O)OCC1=C(C(=O)O)N2C(=O)[C@@H](N)[C@H]2SC1`, the cytotoxicity is -8.52% [at 15.8 µM]. On to `CCc1ccc(C2CCNCC2)cc1`, for which the call was inactive. Same read-out and setting: then `COC[C@@H](NC(C)=O)C(=O)NCc1ccccc1`, with “inactive”. Still for that read-out and setting: the value for `CN(C)CCN(C)C` was “inactive”.
